Data taken from PubChem BioAssay AID2330 (Broad Institute, 2010).
Hit rate of the full screen: of about 37,000 compounds, about 2,800 (7.6%) were called active. Another 1% or so got no clear call; they are omitted. No stated cut-off is given here; in the data, active means inhibition above about 80%; inconclusive means no clear call, values can overlap the other calls; inactive means below that. The sample as a whole holds a higher share of actives than the screen did.

Experiment: NOMO-1 AML cell viability reduction, primary screen, STK33 inhibitor project, CellTiter-Glo luminescence (AID 2330)
Settings: NOMO-1 AML viability, 72 h, stronger effect = higher value, concentration not given here

| SMILES | inhibition |
| --- | --- |
| Oc1cc2c(cc1O)CN(C(=S)NCCc1ccc(Cl)cc1)CCC2 | 96.6% (active) |
| Cc1c(CCC(=O)O)c(=O)oc2cc(OCc3ccc(Br)cc3)ccc12 | 19.3% (inactive) |
| C[C@@H]1CN([C@H](C)CO)C(=O)Cc2cc(NC(=O)Nc3ccc(F)cc3)ccc2O[C@@H]1CN(C)C(=O)Nc1ccc2c(c1)OCO2 | 10.5% (inactive) |
| CC(C)NC(=O)Nc1cccc2c1O[C@H](CN(C)S(=O)(=O)c1cccs1)[C@@H](C)CN([C@H](C)CO)C2=O | -9.32% (inactive) |
| O=C(CSc1nc2ccccc2o1)Nc1ccccn1 | 2.56% (inactive) |
| Cc1ccccc1OCC(=O)Nc1cc(-c2nc3ccccc3s2)c(Cl)cc1Cl | 6.92% (inactive) |
| Cc1ccc(CC2C(=O)N(c3cccc(C(F)(F)F)c3)C(=O)C2C)cc1 (centres undefined) | 54.7% (inactive) |
| C[C@H]1CN([C@@H](C)CO)C(=O)c2cccc(NC(=O)CCCCCC(=O)Nc3ccccc3N)c2O[C@H]1CN(C)C(=O)Nc1ccccc1 | 10.1% (inactive) |
| O=C(Oc1ccccc1)c1cccc(COC(=O)c2cc3ccccc3oc2=O)c1 | 5.03% (inactive) |
| C[C@H]1CN([C@@H](C)CO)C(=O)Cc2cc(NS(=O)(=O)c3ccccc3)ccc2O[C@H]1CN(C)Cc1ccc(C(=O)Nc2ccccc2N)cc1 | 141% (active) |
| C[C@@H]1CN([C@H](C)CO)C(=O)c2cccc(NC(=O)c3nc4ccccc4s3)c2O[C@@H]1CN(C)C | 6.43% (inactive) |
| Cc1cc(C)c(OCC(=O)Nc2cccnc2)c(Br)c1 | 5.52% (inactive) |
| C[C@H](CO)N1C[C@H](C)[C@@H](CN(C)S(=O)(=O)c2ccc(Cl)cc2)Oc2ccc(NS(=O)(=O)c3cn(C)cn3)cc2C1=O | 13.1% (inactive) |
| Cc1cc(=O)[nH]c(SCC(=O)Nc2cccc3ccccc23)n1 | -1.97% (inactive) |
| COc1cc(NC(=O)COc2cc(C)c(Br)c(C)c2)c(OC)cc1Cl | 6.99% (inactive) |
| Cc1cccc(NC(=O)CSc2nnc(-c3ccccc3)n2C2CCCCC2)c1C | 22.3% (inactive) |
| C[C@@H]1CN([C@@H](C)CO)C(=O)Cc2cc(NC(=O)CCCCCC(=O)Nc3ccccc3N)ccc2O[C@@H]1CN(C)C(=O)NC1CCCCC1 | 8.04% (inactive) |

| SMILES | inhibition |
| --- | --- |
| C[C@@H]1CN([C@@H](C)CO)C(=O)c2cccc(NC(=O)c3cnccn3)c2O[C@H]1CN(C)Cc1ccc(C(=O)O)cc1 | -15.7% (inactive) |
| COc1ccc(NC(=O)CN2CCN(S(=O)(=O)c3ccc4ccccc4c3)CC2)cc1 | 8.78% (inactive) |
| O=C(Nc1ccc(C23CC4CC(CC(C4)C2)C3)cc1)c1cccs1 | 1.68% (inactive) |
| C[C@H]1CN([C@@H](C)CO)C(=O)c2cccc(NC(=O)Nc3ccccc3)c2O[C@H]1CN(C)Cc1ccc(Oc2ccccc2)cc1 | 18.8% (inactive) |
| C[C@@H]1CN([C@H](C)CO)C(=O)c2cc(NC(=O)CCN3CCOCC3)ccc2O[C@H]1CN(C)Cc1ccc(Oc2ccccc2)cc1 | 5.92% (inactive) |
| C[C@H](CO)N1C[C@H](C)[C@@H](CN(C)C(=O)Nc2ccc3c(c2)OCO3)Oc2c(cccc2N(C)C)C1=O | 13.3% (inactive) |
| CNC[C@@H]1Oc2ccc(NC(=O)Nc3ccc4c(c3)OCO4)cc2C(=O)N([C@H](C)CO)C[C@@H]1C | 6.4% (inactive) |
| O=C(CN(C1CCCCC1)S(=O)(=O)c1ccc(Cl)cc1)Nc1ccccc1C(F)(F)F | 25.5% (inactive) |
| Cc1ccc(S(=O)(=O)Nc2ccc3c(c2)CC(=O)N([C@@H](C)CO)C[C@H](C)[C@H](CN(C)Cc2ccc(C(=O)Nc4ccccc4N)cc2)O3)cc1 | 139% (active) |
| COc1ccc(NC(=S)SC)cc1OC | 87.2% (active) |
| O=C(c1ccccc1Br)N1CCN(c2ccc([N+](=O)[O-])c(NCc3cccnc3)c2)CC1 | 40.2% (inactive) |
| Cc1cc(C(=O)Nc2cccc3c2O[C@@H](CN(C)Cc2ccc(C(=O)Nc4ccccc4N)cc2)[C@H](C)CN([C@@H](C)CO)C3=O)n(C)n1 | 89.1% (active) |
| COc1ccc(S(=O)(=O)N(C)C[C@@H]2Oc3ccc(NC(=O)C4CC4)cc3CC(=O)N([C@@H](C)CO)C[C@@H]2C)cc1 | -0.988% (inactive) |
| CCN(CC)C(=O)c1ccc(O)c(OC)c1 | -13.3% (inactive) |
| C[C@@H]1CN([C@H](C)CO)C(=O)c2cc(NS(=O)(=O)c3cccs3)ccc2O[C@H]1CN(C)Cc1ccncc1 | -4.5% (inactive) |
| C[C@H](CO)N1C[C@H](C)[C@H](CN(C)C(=O)Nc2ccccc2)Oc2c(NC(=O)Nc3ccc(C(F)(F)F)cc3)cccc2C1=O | 96.2% (active) |
| C[C@H]1CN([C@@H](C)CO)C(=O)c2cccc(NC(=O)Nc3ccc(C(F)(F)F)cc3)c2O[C@H]1CN(C)S(=O)(=O)c1ccccc1 | 54.4% (inactive) |
